PubChem BioAssay (EPA / NIEHS)
The source made the active and inactive calls. Rule for the calls: active = hit-call score of the fitted dose curve at least 0.9, where 1 is the maximum; inactive = score below 0.9.

Key:
[1] = ATG_CMV_CIS: Attagene CIS-FACTORIAL HepG2 Assay for human CMV (Internal Marker) (AID 2282928); settings: HepG2 CMV promoter reporter, transcription factor profiling; actives raise or lower the signal;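 note: endpoint acts as a background internal control marker rather than a target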
Method in brief: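 HepG2 cells transiently transfected with multiple cis-regulated reporter units; 24 h compound exposure. Reporter mRNA quantified by RT-PCR, 6-FAM primer-extension labeling, HpaI digestion and capillary electrophoresis; bidirectional fitting against DMSO baseline.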

[2] = molecular target: Aryl hydrocarbon receptor (Homo sapiens) (UniProt P35869); experiment: ATG_Ahr_CIS: Attagene CIS-FACTORIAL HepG2 Assay for human Aryl Hydrocarbon Receptor (Ahr) (AID 2282930); settings: HepG2 AhR cis-factorial reporter transcription; actives raise or lower the signal
Chain of Aryl hydrocarbon receptor (Homo sapiens) (P35869 whole entry, looked up): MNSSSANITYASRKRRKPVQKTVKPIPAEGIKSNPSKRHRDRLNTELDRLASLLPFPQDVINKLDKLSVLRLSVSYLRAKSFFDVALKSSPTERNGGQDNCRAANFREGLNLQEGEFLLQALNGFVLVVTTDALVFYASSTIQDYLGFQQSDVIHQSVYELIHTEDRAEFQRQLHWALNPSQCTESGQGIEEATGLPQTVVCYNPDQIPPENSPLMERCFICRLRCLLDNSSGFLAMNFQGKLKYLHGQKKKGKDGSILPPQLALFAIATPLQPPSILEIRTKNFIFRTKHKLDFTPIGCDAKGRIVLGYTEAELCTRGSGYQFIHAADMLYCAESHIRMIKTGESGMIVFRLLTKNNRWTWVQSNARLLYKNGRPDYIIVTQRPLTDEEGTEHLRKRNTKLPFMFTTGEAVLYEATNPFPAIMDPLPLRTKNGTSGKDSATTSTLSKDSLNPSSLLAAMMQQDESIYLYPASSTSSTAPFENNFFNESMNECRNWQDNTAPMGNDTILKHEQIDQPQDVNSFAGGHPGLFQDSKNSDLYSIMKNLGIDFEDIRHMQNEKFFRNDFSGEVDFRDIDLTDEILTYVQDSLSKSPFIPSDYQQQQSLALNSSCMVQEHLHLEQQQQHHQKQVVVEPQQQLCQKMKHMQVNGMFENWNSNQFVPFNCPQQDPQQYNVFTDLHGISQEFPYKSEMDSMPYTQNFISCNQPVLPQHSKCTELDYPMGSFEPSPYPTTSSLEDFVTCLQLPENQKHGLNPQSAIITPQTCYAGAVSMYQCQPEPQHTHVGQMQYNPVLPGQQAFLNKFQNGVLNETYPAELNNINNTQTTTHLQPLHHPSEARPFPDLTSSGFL
Method in brief: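 Values derive from bidirectional fitting against DMSO negative control. Underlying signal: cis-element reporter mRNA in transiently transfected HepG2, harvested 24 h post-dose and measured by RT-PCR plus capillary electrophoresis.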

[3] = ATG_AP_1_CIS: Attagene CIS-FACTORIAL HepG2 Assay for human Activator Protein 1 (AP-1) (AID 2282931); settings: HepG2 Attagene cis-factorial AP-1 reporter mRNA; actives raise or lower the signal
Method in brief: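 We transfected HepG2 cells transiently with a set of cis-regulated reporter transcription units, dosed them for 24 h, and quantified reporter mRNA via RT-PCR and capillary electrophoresis, scoring gain or loss of signal relative to DMSO.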

[4] = ATG_AP_2_CIS: Attagene CIS-FACTORIAL HepG2 Assay for human Activator Protein 2 (AP-2) (AID 2282932); settings: HepG2 AP-2 cis-reporter, Attagene transcription factor profiling; actives raise or lower the signal
Method in brief: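 HepG2 cells were transiently transfected with multiple cis-promoter reporter transcription units and dosed for 24 h. Reporter mRNA was measured by RT-PCR with capillary electrophoresis fluorescence; bidirectional fits relative to DMSO baseline.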

[5] = ATG_BRE_CIS: Attagene CIS-FACTORIAL HepG2 Assay for human Bone Morphogenetic Protein (BMP) Response Element (BRE) (AID 2282933); settings: HepG2 BMP response element reporter, Attagene transcription factor profiling; actives raise or lower the signal
Method in brief: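 Multiplexed cis-reporter assay, HepG2, 24 h exposure. mRNA from reporter units quantified via RT-PCR/CE; DMSO baseline; bidirectional curve fit.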

[6] = molecular target: Retinoic acid receptor alpha (Homo sapiens) (UniProt P10276); experiment: ATG_DR5_RAR_CIS: Attagene CIS-FACTORIAL HepG2 Assay for human Retinoic Acid Receptor Alpha (RARE), DR5 submotif (AID 2282934); settings: HepG2 Attagene cis-factorial RARE DR5 reporter, mRNA; actives raise or lower the signal
Chain of Retinoic acid receptor alpha (Homo sapiens) (P10276 whole entry, looked up): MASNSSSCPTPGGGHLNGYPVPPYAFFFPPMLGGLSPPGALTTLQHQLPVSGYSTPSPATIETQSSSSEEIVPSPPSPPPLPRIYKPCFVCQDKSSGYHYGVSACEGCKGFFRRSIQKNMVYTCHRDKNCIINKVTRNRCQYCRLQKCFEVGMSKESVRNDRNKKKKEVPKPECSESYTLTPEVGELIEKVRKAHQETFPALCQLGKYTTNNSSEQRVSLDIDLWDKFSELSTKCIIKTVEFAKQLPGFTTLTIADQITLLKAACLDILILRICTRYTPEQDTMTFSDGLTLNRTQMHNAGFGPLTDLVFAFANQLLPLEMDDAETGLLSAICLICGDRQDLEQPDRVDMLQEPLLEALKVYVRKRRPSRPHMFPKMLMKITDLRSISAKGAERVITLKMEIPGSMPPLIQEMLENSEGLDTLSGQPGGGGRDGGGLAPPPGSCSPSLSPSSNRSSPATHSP
Method in brief: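 Endpoint fitted in both directions relative to DMSO as negative control. It reflects DR5 cis-element reporter mRNA induction in transiently transfected HepG2 cells, measured 24 h after dosing through RT-PCR and fluorescent capillary electrophoresis.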

[7] = molecular target: Transcription factor E2F1 (Homo sapiens) (UniProt Q01094); experiment: ATG_E2F_CIS: Attagene CIS-FACTORIAL HepG2 Assay for human E2F Transcription Factor 1 (AID 2282935); settings: HepG2 Attagene cis-reporter, E2F reporter RNA transcripts; actives raise or lower the signal
Chain of Transcription factor E2F1 (Homo sapiens) (Q01094 whole entry, looked up): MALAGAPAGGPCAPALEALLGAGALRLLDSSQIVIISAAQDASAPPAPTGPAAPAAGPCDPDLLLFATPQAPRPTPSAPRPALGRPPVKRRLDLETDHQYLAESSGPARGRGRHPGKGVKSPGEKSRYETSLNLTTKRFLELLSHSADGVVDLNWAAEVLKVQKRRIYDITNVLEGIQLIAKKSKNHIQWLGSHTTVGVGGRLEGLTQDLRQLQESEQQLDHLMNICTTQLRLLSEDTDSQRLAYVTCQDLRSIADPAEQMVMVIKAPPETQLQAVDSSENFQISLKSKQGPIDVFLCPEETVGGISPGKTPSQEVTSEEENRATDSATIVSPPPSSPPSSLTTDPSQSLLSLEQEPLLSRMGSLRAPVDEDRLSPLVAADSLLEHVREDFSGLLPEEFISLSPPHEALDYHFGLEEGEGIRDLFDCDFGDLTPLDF
Method in brief: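 HepG2 cells transiently transfected with multiplexed cis-element reporter units, dosed for 24 h. Reporter mRNA measured by RT-PCR, 6-FAM primer-extension labeling, HpaI digestion and capillary electrophoresis; bidirectional fit versus DMSO baseline.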

[8] = ATG_E_Box_CIS: Attagene CIS-FACTORIAL HepG2 Assay for human Enhancer Box (E-box) (AID 2282936); settings: HepG2 E-box cis-reporter transcription, actives raise or lower the signal
Method in brief: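 HepG2 cells transiently transfected with multiplexed cis-element reporter units sensing endogenous transcription factor activity; 24 h compound exposure. Reporter mRNA measured by RT-PCR, 6-FAM primer extension, HpaI digestion and capillary electrophoresis; bidirectional fit versus DMSO.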

[9] = ATG_M_61_CIS: Attagene CIS-FACTORIAL HepG2 Assay for M61 Transcription Factor (Internal Marker) (AID 2282937); settings: HepG2 Attagene CIS-FACTORIAL M61 internal marker reporter; actives raise or lower the signal
Method in brief: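 Multiplexed reporter mRNA assay, HepG2 human hepatoma cells, 24 h treatment. Signal: FAM-labelled, HpaI-digested RT-PCR fragments by CE. Fit: bidirectional, baseline DMSO.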

[10] = ATG_EGR_CIS: Attagene CIS-FACTORIAL HepG2 Assay for human Early Growth Response 1 (EGR1) (AID 2282938); settings: HepG2 Attagene CIS-FACTORIAL EGR reporter mRNA; actives raise or lower the signal
Method in brief: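 Multiplexed cis-reporter system in human hepatoma HepG2 cells, transiently transfected. Cells are dosed for 24 h; reporter transcripts are amplified, fluorescently tagged and sized by capillary electrophoresis, with DMSO as negative control.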

[11] = ATG_M_19_CIS: Attagene CIS-FACTORIAL HepG2 Assay for M19 Transcription Factor (Internal Marker) (AID 2282939); settings: HepG2 Attagene CIS-FACTORIAL M19 internal marker reporter; actives raise or lower the signal
Method in brief: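 Signals come from fluorescence of labelled reporter-specific PCR fragments resolved by capillary electrophoresis, following 24 h treatment of HepG2 cells transfected with cis-promoter reporter units; activity was fitted in both directions relative to DMSO.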

[12] = ATG_Ets_CIS: Attagene CIS-FACTORIAL HepG2 Assay for human Erythroblast Transformation Specific (ETS) (AID 2282941); settings: HepG2 ETS cis-reporter transcription, actives raise or lower the signal
Method in brief: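 HepG2 cells transiently transfected with cis-promoter reporter transcription units were dosed for 24 h; reporter mRNA was measured by RT-PCR, 6-FAM primer extension, HpaI digestion and capillary electrophoresis, with bidirectional fitting against DMSO baseline.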

[13] = molecular target: Hepatocyte nuclear factor 3-beta (Homo sapiens) (UniProt Q9Y261); experiment: ATG_FoxA2_CIS: Attagene CIS-FACTORIAL HepG2 Assay for human Forkhead box A2 (FOXA2) (AID 2282942); settings: HepG2 cis-reporter transcription factor activity, 24 h; actives raise or lower the signal
Chain of Hepatocyte nuclear factor 3-beta (Homo sapiens) (Q9Y261 whole entry, looked up): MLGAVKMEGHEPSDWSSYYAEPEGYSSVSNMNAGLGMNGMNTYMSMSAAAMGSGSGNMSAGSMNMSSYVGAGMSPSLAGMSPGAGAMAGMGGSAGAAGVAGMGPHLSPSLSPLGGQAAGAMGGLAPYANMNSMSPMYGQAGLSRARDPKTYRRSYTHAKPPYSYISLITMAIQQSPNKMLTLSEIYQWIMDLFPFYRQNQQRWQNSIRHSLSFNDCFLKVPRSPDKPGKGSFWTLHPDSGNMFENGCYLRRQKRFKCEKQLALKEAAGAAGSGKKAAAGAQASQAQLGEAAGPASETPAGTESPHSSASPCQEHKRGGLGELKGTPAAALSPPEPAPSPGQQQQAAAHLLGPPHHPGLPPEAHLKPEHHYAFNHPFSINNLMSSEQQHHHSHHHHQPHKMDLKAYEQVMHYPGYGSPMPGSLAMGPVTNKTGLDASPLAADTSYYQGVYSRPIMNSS
Method in brief: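 Multiplexed cis-element reporter assay in transiently transfected HepG2. Twenty-four hours post-dosing, RNA was reverse-transcribed, amplified, FAM-labelled, HpaI-digested and separated by CE. Activity gain or loss relative to DMSO.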

[14] = ATG_GATA_CIS: Attagene CIS-FACTORIAL HepG2 Assay for human GATA Binding Protein (AID 2282944); settings: HepG2 GATA cis-element reporter, Attagene multiplex mRNA; actives raise or lower the signal
Method in brief: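 After transfecting HepG2 cells with multiple cis-regulated reporter units, chemicals are dosed for 24 h; isolated RNA undergoes RT-PCR and fluorescent labeling before capillary electrophoresis, with activity expressed against DMSO.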

[15] = ATG_GLI_CIS: Attagene CIS-FACTORIAL HepG2 Assay for human Zinc Finger Protein GLI1 (AID 2282945); settings: HepG2, Attagene cis-factorial reporter mRNA, GLI element; actives raise or lower the signal
Method in brief: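 HepG2 cells transiently transfected with cis-promoter multiplexed reporter units report endogenous transcription factor activity. After 24 h chemical exposure, reporter mRNA was quantified by RT-PCR, 6-FAM labelling, HpaI digestion and capillary electrophoresis, with bidirectional fitting against DMSO.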

[16] = ATG_GRE_CIS: Attagene CIS-FACTORIAL HepG2 Assay for human Glucocorticoid Response Elements (GRE) (AID 2282947); settings: HepG2 GRE cis-reporter, Attagene multiplex mRNA; actives raise or lower the signal
Method in brief: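 HepG2 cells transiently transfected with multiple cis-promoter reporter units measure endogenous TF activity; 24 h compound exposure. Reporter mRNA quantified by RT-PCR, FAM labelling, HpaI digestion and capillary electrophoresis; bidirectional fit vs DMSO baseline.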

[17] = ATG_ERE_CIS: Attagene CIS-FACTORIAL HepG2 Assay for Estrogen Response Element (ERE) (AID 2282940); settings: HepG2 ERE cis-reporter, Attagene RNA transcript; actives raise or lower the signal
Method in brief: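 Fluorescence of capillary-separated, FAM-labelled reporter cDNA fragments indicates reporter mRNA levels in HepG2 cells exposed to chemicals for 24 h. Transient transfection with cis-regulated units; data fitted in both directions against DMSO.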

[18] = ATG_FoxO_CIS: Attagene CIS-FACTORIAL HepG2 Assay for human Forkhead box O (FoxO) (AID 2282943); settings: HepG2 Attagene cis-reporter, FoxO element, mRNA; actives raise or lower the signal
Method in brief: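 Values reflect reporter mRNA induction or loss in HepG2 cells 24 h post-dosing, fitted bidirectionally with DMSO as negative control and baseline. Detection used RT-PCR and fluorescence capillary electrophoresis.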

[19] = molecular target: Bile acid receptor (Homo sapiens) (UniProt Q96RI1); experiment: ATG_IR1_CIS: Attagene CIS-FACTORIAL HepG2 Assay for human Nuclear Receptor Subfamily 1 Group H Member 4 (NR1H4), IR1 submotif (AID 2282946); settings: IR1 reporter transcription, actives raise or lower the signal
Chain of Bile acid receptor (Homo sapiens) (Q96RI1 whole entry, looked up): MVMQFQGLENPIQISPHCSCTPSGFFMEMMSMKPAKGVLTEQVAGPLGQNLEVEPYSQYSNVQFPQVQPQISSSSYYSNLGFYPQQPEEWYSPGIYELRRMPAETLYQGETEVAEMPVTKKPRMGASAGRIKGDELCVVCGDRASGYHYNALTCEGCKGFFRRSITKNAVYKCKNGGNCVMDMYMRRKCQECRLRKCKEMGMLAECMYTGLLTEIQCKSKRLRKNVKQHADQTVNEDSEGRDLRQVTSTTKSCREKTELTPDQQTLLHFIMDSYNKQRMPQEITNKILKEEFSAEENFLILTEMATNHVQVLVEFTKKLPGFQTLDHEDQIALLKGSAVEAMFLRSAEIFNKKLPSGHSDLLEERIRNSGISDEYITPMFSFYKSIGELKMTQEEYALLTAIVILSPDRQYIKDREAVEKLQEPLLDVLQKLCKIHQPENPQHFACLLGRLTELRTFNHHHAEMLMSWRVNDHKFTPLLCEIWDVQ
Method in brief: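 Transient MRTU transfection, HepG2; 24 h dosing; RNA → RT-PCR → 6-FAM primer extension → HpaI digest → capillary electrophoresis fluorescence. Gain/loss of signal fitted relative to DMSO.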

Clc1cnc(Oc2ccc(Oc3ncc(Cl)cc3Cl)cc2)c(Cl)c1
outcome [1]: inactive | AC50 [2]: 5.93 µM (active) | outcome [3]: inactive | outcome [4]: inactive | outcome [5]: inactive | outcome [6]: inactive | outcome [7]: inactive | outcome [8]: inactive | outcome [9]: inactive | outcome [10]: inactive | outcome [11]: inactive | outcome [12]: inactive | outcome [13]: inactive | outcome [14]: inactive | outcome [15]: inactive | outcome [16]: inactive

Nc1ccc(-c2ccccc2)cc1
outcome [1]: inactive | outcome [2]: inactive | outcome [3]: inactive | outcome [5]: inactive | outcome [6]: inactive | outcome [7]: inactive | outcome [8]: inactive | outcome [9]: inactive | outcome [11]: inactive | AC50 [17]: 32 µM (active) | outcome [12]: inactive | outcome [13]: inactive | outcome [18]: inactive | outcome [14]: inactive | outcome [15]: inactive

Nc1nc(N)nc(Cl)n1
outcome [1]: inactive | outcome [2]: inactive | outcome [3]: inactive | outcome [4]: inactive | outcome [5]: inactive | outcome [6]: inactive | outcome [7]: inactive | outcome [8]: inactive | outcome [9]: inactive | outcome [10]: inactive | outcome [11]: inactive | outcome [17]: inactive | outcome [12]: inactive | outcome [13]: inactive | outcome [18]: inactive | outcome [14]: inactive | outcome [15]: inactive

O=C(NC(=O)c1c(F)cccc1F)Nc1cc(Cl)c(OC(F)(F)C(F)C(F)(F)F)cc1Cl (centres undefined)
outcome [1]: inactive | AC50 [2]: 27.7 µM (active) | AC50 [3]: 100 µM (active) | outcome [5]: inactive | outcome [6]: inactive | outcome [7]: inactive | outcome [8]: inactive | outcome [9]: inactive | outcome [10]: inactive | outcome [11]: inactive | outcome [17]: inactive | outcome [12]: inactive | outcome [13]: inactive | outcome [18]: inactive | outcome [14]: inactive | outcome [15]: inactive | outcome [19]: inactive

Cc1cccc(N=Nc2ccc(N(C)C)cc2)c1
outcome [1]: inactive | AC50 [2]: 8.37 µM (active) | outcome [3]: inactive | outcome [4]: inactive | outcome [5]: inactive | outcome [6]: inactive | outcome [7]: inactive | outcome [8]: inactive | outcome [9]: inactive | outcome [10]: inactive | outcome [11]: inactive | outcome [12]: inactive | outcome [13]: inactive | outcome [18]: inactive | outcome [14]: inactive | outcome [15]: inactive | outcome [16]: inactive

CN(C)C(=S)S
AC50 [1]: 26.2 µM (active) | outcome [2]: inactive | AC50 [3]: 25.9 µM (active) | outcome [4]: inactive | outcome [5]: inactive | outcome [7]: inactive | outcome [8]: inactive | outcome [9]: inactive | outcome [10]: inactive | outcome [11]: inactive | outcome [12]: inactive | outcome [13]: inactive | outcome [18]: inactive | outcome [14]: inactive | outcome [15]: inactive

CN(C1CCCCC1)C1CCCCC1
outcome [1]: inactive | outcome [2]: inactive | outcome [3]: inactive | outcome [4]: inactive | outcome [5]: inactive | outcome [6]: inactive | outcome [7]: inactive | outcome [8]: inactive | outcome [9]: inactive | outcome [10]: inactive | outcome [11]: inactive | outcome [12]: inactive | outcome [13]: inactive | outcome [18]: inactive | outcome [14]: inactive | outcome [15]: inactive | outcome [16]: inactive
